Data published in PubChem BioAssay (NCATS).
Results filed as inconclusive are left out. Active and inactive are the calls of the source. Unless noted, the call rests on the fitted dose curve; in most records, active means well fitted curve in the direction sought with a large enough effect; inconclusive means small, poorly fitted or top-dose-only effect, or another doubt; inactive means no such curve, though single readings can be large; an effect the other way counts as inactive or inconclusive.

Experiments:
[1] = target: Lysosomal acid glucosylceramidase (Homo sapiens) (UniProt P04062); test: Glucocerebrosidase-p2 (AID 348; in the data active means potency below about 10 µM; further: potency means the concentration at half of the fitted maximal effect); details: purified GBA, blue fluorogenic substrate, 40 min
Summary of the method: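 Compounds titrated from 0.6 nM upwards against 0.2 nM enzyme in pH 5.9 citric acid/KH2PO4, taurocholate, tween-20; blue fluorogenic substrate 80 uM, 40 min room temperature, stopped and read Ex 365/Em 440 for AC50.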

[2] = AP1 Signaling Pathway (AID 357; active means well fitted curve in either direction with a large enough effect, not every such curve was filed as active;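 further: ME-180 reporter cells stimulated with EGF at its EC50 level; on the % scale 0 is the no-effect control and ±100 the full control effect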); details: ME-180 AP-1-bla reporter, EGF-induced, beta-lactamase ratio, 5 h; at 7.69 µM (top of the series) unless noted
Summary of the method: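 Read-out was the 460nm/530nm emission ratio (excitation 405nm) after CCF4 loading for 2.5 hours at room temperature. Cells carried an AP-1-driven beta-lactamase reporter, were stimulated with EC50 EGF plus compound for 5 hours, and AC50 values came from titrations.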

[3] = target: Cytochrome P450 1A2 (Homo sapiens) (UniProt P05177); test: p450-cyp1a2 (AID 410; calls by dose curve; further: potency means the concentration at half of the fitted maximal effect)
Chain of Cytochrome P450 1A2 (Homo sapiens) (P05177 whole entry, looked up): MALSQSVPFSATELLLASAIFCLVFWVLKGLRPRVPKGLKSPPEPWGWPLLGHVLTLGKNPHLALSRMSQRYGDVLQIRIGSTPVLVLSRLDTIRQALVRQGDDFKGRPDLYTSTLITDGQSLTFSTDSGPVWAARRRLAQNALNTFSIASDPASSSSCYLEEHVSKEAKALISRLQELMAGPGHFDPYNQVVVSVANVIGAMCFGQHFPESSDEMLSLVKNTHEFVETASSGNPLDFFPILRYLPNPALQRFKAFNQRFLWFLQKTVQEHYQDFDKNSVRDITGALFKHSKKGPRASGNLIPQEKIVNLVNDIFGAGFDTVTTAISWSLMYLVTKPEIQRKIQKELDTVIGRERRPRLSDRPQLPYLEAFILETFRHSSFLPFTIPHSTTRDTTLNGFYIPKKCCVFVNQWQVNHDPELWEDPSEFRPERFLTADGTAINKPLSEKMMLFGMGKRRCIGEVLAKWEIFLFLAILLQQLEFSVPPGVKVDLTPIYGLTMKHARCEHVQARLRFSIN
Summary of the method: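 Inhibition was calculated relative to 57 uM furafylline (full inhibition). The reaction used human CYP1A2 at 20nM with Luciferin-ME at its Km, 100uM, driven by an NADPH-regenerating system for 60 min at room temperature.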

[4] = NFAT Signaling Pathway (AID 444; active means well fitted curve in either direction with a large enough effect, not every such curve was filed as active;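 further: carbachol stimulus at about its EC50 of 1 µM final; on the % scale 0 is the no-effect control and ±100 the full control effect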); details: Jurkat NFAT-bla M1, carbachol, beta-lactamase ratio, 5 h; at 7.69 µM (top of the series) unless noted
Summary of the method: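 Jurkat cells with NFAT-driven β-lactamase reporter and co-expressed M1 receptor, stimulated with carbachol (final 1 uM, ~EC50), compound titration, 5 h at 37 °C. CCF4 loaded 1 h at RT; 460/530 nm ratio gave %activity and AC50.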

[5] = Stat Signaling Pathway (AID 446; active means well fitted curve in either direction with a large enough effect, not every such curve was filed as active;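 further: ME-180 cervical cancer cells given 40 pM IL-6 alongside compound; SIE-controlled beta-lactamase reporter measured as 460/530 nm FRET emission ratio; on the % scale 0 is the no-effect control and ±100 the full control effect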); details: ME-180 (cervical carcinoma) SIE beta-lactamase reporter, IL-6 stimulated, 5 h; at 7.69 µM (top of the series) unless noted
Summary of the method: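 IL-6/STAT signaling read in ME-180 cells via an SIE beta-lactamase reporter. Stimulus was 40 pM IL-6 (its AC50) for 5 hrs, so both activation and inhibition register.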

[6] = target: Glucocorticoid receptor (Homo sapiens) (UniProt P04150); test: GR-GFP Redistribution (AID 450;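 active means compounds whose dose series gives a full or clear partial fitted curve of increased nuclear translocation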; further: potency means the concentration at half of the fitted maximal effect); details: U2OS GR-GFP nuclear translocation, laser cytometry, 2 h
Chain of Glucocorticoid receptor (Homo sapiens) (P04150 whole entry, looked up, the tested form may be a part): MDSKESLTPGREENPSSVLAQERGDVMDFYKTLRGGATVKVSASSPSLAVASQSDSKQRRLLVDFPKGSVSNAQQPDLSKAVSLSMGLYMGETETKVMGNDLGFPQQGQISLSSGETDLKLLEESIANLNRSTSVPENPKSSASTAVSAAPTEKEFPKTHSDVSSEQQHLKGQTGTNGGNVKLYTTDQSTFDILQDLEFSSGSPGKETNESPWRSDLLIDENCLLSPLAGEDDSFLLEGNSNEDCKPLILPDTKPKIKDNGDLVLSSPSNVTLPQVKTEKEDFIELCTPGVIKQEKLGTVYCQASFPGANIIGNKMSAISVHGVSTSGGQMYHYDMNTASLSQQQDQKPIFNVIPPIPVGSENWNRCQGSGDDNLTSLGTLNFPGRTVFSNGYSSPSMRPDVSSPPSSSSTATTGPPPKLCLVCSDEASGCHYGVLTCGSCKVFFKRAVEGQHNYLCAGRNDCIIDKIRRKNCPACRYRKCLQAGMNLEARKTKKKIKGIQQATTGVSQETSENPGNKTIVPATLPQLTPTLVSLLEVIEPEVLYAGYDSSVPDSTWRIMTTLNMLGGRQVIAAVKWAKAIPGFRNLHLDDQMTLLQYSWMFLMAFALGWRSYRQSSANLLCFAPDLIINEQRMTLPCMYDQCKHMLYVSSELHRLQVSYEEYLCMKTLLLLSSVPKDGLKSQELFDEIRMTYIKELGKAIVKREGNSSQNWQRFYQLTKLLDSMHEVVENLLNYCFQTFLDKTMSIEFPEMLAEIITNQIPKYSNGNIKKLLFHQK

[7] = target: Glucocorticoid receptor (Homo sapiens) (UniProt P04150); test: GR-EFC Redistribution (AID 451; calls by dose curve; further: potency means the concentration at half of the fitted maximal effect); details: CHO-K1 GR-EFC translocation, beta-gal luminescence, 2 h
Summary of the method: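 CHO-K1 cells expressing nuclear EA and GR-ED fragments of b-gal; compounds titrated up to 46 uM final, 2 h at 37 C. GR nuclear translocation read as complemented b-gal luminescence after 1 h RT detection.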

[8] = target: Mitogen-activated protein kinase 10 (Mus musculus) (UniProt Q61831); test: JNK3 AlphaScreen Assay (AID 530; active means well fitted curve in either direction with a large enough effect, not every such curve was filed as active;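 further: kinase came from lysate of stimulated human HepG2 cells; signal reports phosphorylation of biotinylated GST-cJun 1-79 at Ser73 with 10 µM ATP; on the % scale 0 is the no-effect control and ±100 the full control effect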)
Summary of the method: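 qHTS format: compounds tested as titrations against IL-1beta/TNF-alpha-activated HepG2 lysate JNK3 with biotin-GST-cJun substrate and 10 uM ATP at room temperature. Loss of anti-phospho-cJun AlphaScreen signal indicates inhibition.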

[9] = target: Cytochrome P450 3A4 (Homo sapiens) (UniProt P08684); test: qHTS Assay for Activators of Cytochrome P450 3A4 (AID 885); further: nearly all actives have a fitted effect of over 65% in size
Chain of Cytochrome P450 3A4 (Homo sapiens) (P08684 whole entry, looked up): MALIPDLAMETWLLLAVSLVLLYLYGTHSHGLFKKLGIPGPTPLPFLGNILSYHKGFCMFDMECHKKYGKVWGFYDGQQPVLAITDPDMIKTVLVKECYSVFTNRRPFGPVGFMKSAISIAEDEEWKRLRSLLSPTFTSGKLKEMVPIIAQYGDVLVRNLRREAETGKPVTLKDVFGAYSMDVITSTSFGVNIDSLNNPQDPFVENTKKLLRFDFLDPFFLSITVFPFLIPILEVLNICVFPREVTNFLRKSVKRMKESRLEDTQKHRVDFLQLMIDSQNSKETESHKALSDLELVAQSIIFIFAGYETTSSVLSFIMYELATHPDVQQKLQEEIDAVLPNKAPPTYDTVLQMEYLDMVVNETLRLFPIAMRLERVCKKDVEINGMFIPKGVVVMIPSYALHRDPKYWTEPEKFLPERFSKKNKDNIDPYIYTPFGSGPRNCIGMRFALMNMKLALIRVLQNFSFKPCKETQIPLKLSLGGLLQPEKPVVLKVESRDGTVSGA
Summary of the method: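 Quantitative HTS format: compounds preincubated with 20nM human CYP3A4 and Luciferin-PPXE substrate at KM, reaction started by NADPH regeneration, stopped after 60 min, luciferase luminescence read 20 min later.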

[10] = target: Cytochrome P450 2D6 (Homo sapiens) (UniProt P10635); test: qHTS Assay for Inhibitors and Substrates of Cytochrome P450 2D6 (AID 891); further: potency means the concentration at half of the fitted maximal effect; nearly all actives have a fitted effect of over 60% in size
Summary of the method: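 Human CYP2D6 (5 nM) with 30 uM Luciferin-ME EGE (at Km) in 100 mM KPO4, compound preincubated 10 min, then NADPH regeneration system for 60 min at room temperature. Luciferin read by luminescence; normalized to 1.43 uM quinidine.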

[11] = target: Cytochrome P450 2C19 (Homo sapiens) (UniProt P33261); test: qHTS Assay for Inhibitors and Substrates of Cytochrome P450 2C19 (AID 899); further: potency means the concentration at half of the fitted maximal effect; nearly all actives have a fitted effect of over 60% in size
Chain of Cytochrome P450 2C19 (Homo sapiens) (P33261 whole entry, looked up): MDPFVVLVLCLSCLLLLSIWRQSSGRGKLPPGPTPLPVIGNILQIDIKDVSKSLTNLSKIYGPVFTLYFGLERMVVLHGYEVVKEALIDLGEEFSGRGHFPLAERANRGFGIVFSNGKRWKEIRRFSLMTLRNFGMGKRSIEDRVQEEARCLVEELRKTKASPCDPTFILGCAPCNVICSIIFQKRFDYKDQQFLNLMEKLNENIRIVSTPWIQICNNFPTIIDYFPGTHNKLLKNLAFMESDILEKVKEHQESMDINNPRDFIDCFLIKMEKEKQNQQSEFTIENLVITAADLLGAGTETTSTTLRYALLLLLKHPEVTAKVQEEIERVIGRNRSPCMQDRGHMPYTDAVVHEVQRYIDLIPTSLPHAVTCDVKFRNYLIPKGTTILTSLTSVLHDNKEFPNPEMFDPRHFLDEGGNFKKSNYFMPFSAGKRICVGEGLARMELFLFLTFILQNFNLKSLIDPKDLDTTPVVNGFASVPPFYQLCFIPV
Summary of the method: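 Signal comes from luciferase acting on luciferin released by CYP2C19-mediated hydroxylation of Luciferin-H EGE, 10uM (KM). Assay mix: 5nM enzyme, 50mM KPO4; 60 min at 37C with NADPH regeneration. Data normalized against 57uM ketoconazole.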

[12] = target: Dual specificity protein kinase CLK4 (Homo sapiens) (UniProt Q9HAZ1); test: qHTS Assay for Inhibitors of CDC-like Kinase 4 (Kinase-Glo Assay) (AID 1770); further: potency means the concentration at half of the fitted maximal effect; nearly all actives have a fitted effect of over 65% in size
Chain of Dual specificity protein kinase CLK4 (Homo sapiens) (Q9HAZ1 whole entry, looked up): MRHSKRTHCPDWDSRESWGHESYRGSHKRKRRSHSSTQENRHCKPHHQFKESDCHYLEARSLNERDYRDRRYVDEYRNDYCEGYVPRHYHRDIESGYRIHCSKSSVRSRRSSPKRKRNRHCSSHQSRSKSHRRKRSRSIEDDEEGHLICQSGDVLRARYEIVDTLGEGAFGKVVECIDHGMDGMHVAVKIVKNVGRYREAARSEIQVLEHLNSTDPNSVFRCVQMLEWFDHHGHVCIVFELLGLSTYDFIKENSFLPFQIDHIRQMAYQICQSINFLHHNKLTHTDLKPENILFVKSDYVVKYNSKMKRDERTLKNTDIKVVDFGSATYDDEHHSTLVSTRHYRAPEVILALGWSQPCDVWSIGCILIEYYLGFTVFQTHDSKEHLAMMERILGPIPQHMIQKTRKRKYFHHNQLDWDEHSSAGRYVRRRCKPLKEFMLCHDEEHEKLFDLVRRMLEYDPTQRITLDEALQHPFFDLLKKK
Summary of the method: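 Luminescent ATP-depletion read-out (Kinase-Glo) after 4.5 h room-temperature reaction of Clk4 (25 nM final) with RS peptide (100 uM) and ATP (1 uM), pH 7.5 Tris buffer with MgCl2 and DTT.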

[13] = target: Dual specificity protein kinase CLK4 (Homo sapiens) (UniProt Q9HAZ1); test: qHTS Assay for Inhibitors of CDC-like Kinase 4 (ADP-Glo Assay) (AID 1771); further: potency means the concentration at half of the fitted maximal effect; nearly all actives have a fitted effect of over 70% in size
Summary of the method: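 Kinase reaction: Clk4 at 25 nM, RS repeat peptide substrate at 100 uM, ATP at 1 uM, 1 hr, room temperature. Product ADP detected as luciferase signal via ADP-Glo.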

[14] = target: Dual specificity protein kinase CLK4 (Homo sapiens) (UniProt Q9HAZ1); test: qHTS Assay for Inhibitors of CDC-like Kinase 4 (ADP-FP Assay) (AID 1795); further: potency means the concentration at half of the fitted maximal effect; nearly all actives have a fitted effect of over 60% in size
Summary of the method: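 Kinase activity was measured as ADP production using Transcreener orange tracer (4 nM) and ADP antibody (1 ug/mL) fluorescence polarization, with ADP calculated from a calibration curve. The 1 h reaction contained 6.25 nM Clk4, 1 uM ATP and 100 uM RS peptide at pH 7.5 with Mg2+.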

[15] = target: Ubiquitin carboxyl-terminal hydrolase 1 (Homo sapiens) (UniProt O94782); test: Inhibitors of USP1/UAF1: Pilot qHTS (AID 504865);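 further: rhodamine fluorescence freed from ubiquitin-rhodamine substrate followed over time; top concentration of the series differs between compounds; on the % scale 0 is the no-effect control and ±100 the full control effect; nearly all actives have a fitted effect of over 35% in size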
Chain of Ubiquitin carboxyl-terminal hydrolase 1 (Homo sapiens) (O94782 whole entry, looked up): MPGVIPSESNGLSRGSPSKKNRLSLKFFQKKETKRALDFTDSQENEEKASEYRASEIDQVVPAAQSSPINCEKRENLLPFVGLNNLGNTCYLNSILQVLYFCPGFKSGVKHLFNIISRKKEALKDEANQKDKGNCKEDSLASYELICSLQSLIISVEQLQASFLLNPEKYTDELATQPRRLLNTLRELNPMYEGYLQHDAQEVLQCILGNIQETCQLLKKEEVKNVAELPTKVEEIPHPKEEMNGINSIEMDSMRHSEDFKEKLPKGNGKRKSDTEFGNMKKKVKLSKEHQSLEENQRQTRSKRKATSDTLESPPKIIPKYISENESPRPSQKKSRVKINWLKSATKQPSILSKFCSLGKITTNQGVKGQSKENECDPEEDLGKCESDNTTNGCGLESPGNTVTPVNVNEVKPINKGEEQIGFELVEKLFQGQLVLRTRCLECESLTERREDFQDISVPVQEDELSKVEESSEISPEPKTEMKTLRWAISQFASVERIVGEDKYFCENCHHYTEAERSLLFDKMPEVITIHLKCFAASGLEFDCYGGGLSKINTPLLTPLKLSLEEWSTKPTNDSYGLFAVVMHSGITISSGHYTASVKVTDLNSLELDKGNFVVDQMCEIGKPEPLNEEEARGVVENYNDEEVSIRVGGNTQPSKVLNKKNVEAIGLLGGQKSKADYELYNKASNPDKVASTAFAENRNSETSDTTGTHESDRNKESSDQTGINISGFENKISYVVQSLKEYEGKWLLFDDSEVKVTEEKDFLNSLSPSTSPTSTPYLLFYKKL
Summary of the method: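 Deubiquitinase activity followed as kinetic rhodamine fluorescence release from 150 nM Ub-Rho. 1 nM USP1/UAF1 with compound, after 15 min room-temperature preincubation, in HEPES pH 7.8 buffer containing TCEP, EDTA, BSA and Tween-20.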

[16] = target: Calcium and integrin-binding protein 1 (Homo sapiens) (UniProt Q99828); test: Primary qHTS for Identification of Calcium Integrin Binding Protein 1 (CIB1) Competitor (AID 1508620)
Chain of Calcium and integrin-binding protein 1 (Homo sapiens) (Q99828 whole entry, looked up): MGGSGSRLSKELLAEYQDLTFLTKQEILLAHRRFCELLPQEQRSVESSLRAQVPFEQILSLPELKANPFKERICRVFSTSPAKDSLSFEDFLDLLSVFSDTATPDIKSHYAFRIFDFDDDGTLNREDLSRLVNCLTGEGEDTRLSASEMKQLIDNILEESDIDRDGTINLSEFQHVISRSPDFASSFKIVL
Summary of the method: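 Fluorescence polarization competition: GST-tagged CIB1 (1 uM final) preincubated with compound 15 min at room temperature, then FITC-labelled alphaIIb peptide (100 nM final) added. After 15 min at room temperature, polarization read at Ex 480/Em 540.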

[17] = Primary qHTS for small molecule stabilizers of the endoplasmic reticulum resident proteome: Secreted ER Calcium Modulated Protein (SERCaMP) assay (AID 1508630); further: on the % scale 0 is the no-effect control and ±100 the full control effect
Summary of the method: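 GLuc-SERCaMP-expressing SH-SY5Y cells, pretreated 16 h with compound, are challenged with thapsigargin to empty ER calcium stores; after 4 h, coelenterazine is added directly to the medium and luminescence is imaged.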

[18] = target: Rap guanine nucleotide exchange factor 3 (Homo sapiens) (UniProt O95398); test: Confirmatory qHTS for agonist of cAMP-regulated guanine nucleotide exchange factor 3 (EPAC1) (AID 1645881);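 further: EPAC1 catalysed release of BODIPY-GDP from Rap1B seen as fluorescence loss; 100% = effect of cAMP agonist control; nearly all actives have a fitted effect of over 75% in size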
[19] = target: Rap guanine nucleotide exchange factor 4 (Homo sapiens) (UniProt Q8WZA2); test: Confirmatory qHTS for agonist of cAMP-regulated guanine nucleotide exchange factor 4 (EPAC2) (AID 1645884);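 further: nucleotide exchange releases bodipy-GDP from Rap1 and this lowers its fluorescence; on the % scale 0 is the no-effect control and ±100 the full control effect; nearly all actives have a fitted effect of over 65% in size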
Chain of Rap guanine nucleotide exchange factor 4 (Homo sapiens) (Q8WZA2 whole entry, looked up): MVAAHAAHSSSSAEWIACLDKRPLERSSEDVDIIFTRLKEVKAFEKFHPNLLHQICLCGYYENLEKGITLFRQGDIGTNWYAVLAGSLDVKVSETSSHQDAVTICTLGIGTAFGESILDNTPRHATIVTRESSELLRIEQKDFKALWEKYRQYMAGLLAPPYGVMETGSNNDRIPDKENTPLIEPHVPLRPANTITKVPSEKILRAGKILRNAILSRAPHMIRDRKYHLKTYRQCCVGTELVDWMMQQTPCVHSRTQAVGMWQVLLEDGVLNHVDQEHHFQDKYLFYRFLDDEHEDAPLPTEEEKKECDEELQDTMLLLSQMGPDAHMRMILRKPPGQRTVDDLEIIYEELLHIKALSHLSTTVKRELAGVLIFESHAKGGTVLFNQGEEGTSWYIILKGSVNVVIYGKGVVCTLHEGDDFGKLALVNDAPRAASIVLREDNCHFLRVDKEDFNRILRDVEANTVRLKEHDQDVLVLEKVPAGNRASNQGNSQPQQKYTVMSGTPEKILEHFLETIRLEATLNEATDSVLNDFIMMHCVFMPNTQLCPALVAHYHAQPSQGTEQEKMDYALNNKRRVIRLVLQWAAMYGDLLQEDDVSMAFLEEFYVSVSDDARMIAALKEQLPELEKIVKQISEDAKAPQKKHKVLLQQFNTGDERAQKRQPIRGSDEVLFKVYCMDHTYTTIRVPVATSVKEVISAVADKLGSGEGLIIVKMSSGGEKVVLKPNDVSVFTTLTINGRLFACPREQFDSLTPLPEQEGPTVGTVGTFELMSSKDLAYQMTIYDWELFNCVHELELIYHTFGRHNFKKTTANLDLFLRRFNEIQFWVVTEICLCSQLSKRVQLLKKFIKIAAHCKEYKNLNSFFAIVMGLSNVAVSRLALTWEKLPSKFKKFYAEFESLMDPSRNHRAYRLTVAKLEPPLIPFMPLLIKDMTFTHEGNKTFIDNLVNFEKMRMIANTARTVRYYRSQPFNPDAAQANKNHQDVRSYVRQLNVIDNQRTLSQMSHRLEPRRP

[20] = Confirmation and Secondary Assay for Modulators of Hemoglobin Beta Chain Splicing at IVS2 654 locus (AID 910);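 further: HeLa cells stably carrying EGFP split by mutant beta-globin IVS2-654 intron; % of control where 0% means no effect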
Summary of the method: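 HeLa cells stably expressing EGFP interrupted by β-globin IVS2-654 intron, seeded overnight in Opti-MEM/2% FCS, then treated 2 days at 37 °C. Restored splicing read as total peak GFP intensity per well by laser scanning cytometry (488 nm excitation, 500–520 nm emission); 500 nM antisense PNA as control.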

[21] = Confirmation and Secondary Assay for Modulators of Hemoglobin Beta Chain Splicing at IVS2 705 locus (AID 930);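 further: HeLa cells stably expressing the EGFP-705 splicing reporter; GFP fluorescence per well restored by corrected splicing of the IVS2-705 intron in EGFP; % of control where 0% means no effect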
Summary of the method: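 Fluorescence gain (488 nm laser, 500-520 nm PMT) reflects restored correct splicing of a mutant IVS2-705 intron inside EGFP in stably transfected HeLa cells after 2-day compound treatment.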

[22] = qHTS Assay for Lipid Storage Modulators (AID 1519; calls by dose curve); details: Drosophila S3 cells, BODIPY lipid droplet/cell ratio, laser cytometry, cells loaded with oleic acid
Summary of the method: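 Cells seeded at 5,000 per well were treated with compounds over a concentration series and loaded with oleic acid (400 uM, as added). Lipid droplet fluorescence (488 nm excitation, 500-530 nm channel) was read by laser-scanning cytometry and normalized to 20 uM Triacsin C.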

CN(Cc1ccco1)c1ncnc2ccc(-c3ccccc3Cl)cc12
inactive: Potency [1] > 11.4 µM | activity change, negative = inhibition [2] -12% | activity change, negative = inhibition [4] -13.6% | activity, negative = inhibition [5] 11.7% | Potency [6] > 46 µM | Potency [7] > 46 µM | outcome [8] | Potency [9] | Potency [15] | Potency [16] | Potency [17] | outcome [18] | outcome [19]
active: Potency [3] 2 µM | Potency [10] 7.94 µM | Potency [11] 3.16 µM | Potency [12] 14.1 µM | Potency [13] 14.1 µM | Potency [14] 4.47 µM

Cc1cccc(CNc2ncnc3ccc(-c4ccoc4)cc23)c1
inactive: activity change, negative = inhibition [2] -19.9% | activity change, negative = inhibition [4] -14.2% | activity, negative = inhibition [5] -30% | Potency [6] > 46 µM | Potency [7] > 46 µM | outcome [8] | outcome [20] | outcome [21] | activity change, negative = inhibition ([22]; at 57.5 µM (top of the series)) -3% | Potency [15] | Potency [16] | Potency [17]
6.71%: max response ([22]; measured here: lipid channel max response)
11.4%: max response ([22]; measured here: cell count channel max response)
active: Potency [3] 3.98 µM | Potency [11] 7.94 µM
